Results published in PubChem BioAssay (Tox21).
Values joined by “and” are separate entries in the source; they are usually repeats but may differ in a detail not shown here. Equal entries are not always repeated. Values without a mark were called inactive. Records with an inconclusive call do not appear. A call without a number means that no potency is given here. Active and inactive are the calls of the source. Unless noted, calls follow the shape of the dose curve; as a rule, active = well fitted curve in the direction sought with a large enough effect in the repeat runs; inconclusive = weak or mixed curves; inactive = no such curve, though single readings can be large; an effect the other way counts as inactive or inconclusive.

Tests used:
[1] = qHTS assay for small molecule agonists of the p53 signaling pathway - cell viability (AID 651633; calls by dose curve; also: nearly all actives have a fitted effect of over 30% in size; also: potency is read from the fitted curve at half-maximal effect)
How it was run: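 Viability counter-read: CellTiter-Glo luminescence (30 min, room temperature) in the same p53RE-bla plates. These plates had been exposed to compounds for 16 h at 37 C.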

[2] = qHTS assay for small molecule disruptors of the mitochondrial membrane potential - cell viability (AID 720634; calls by dose curve; also: nearly all actives have a fitted effect of over 20% in size; also: potency is read from the fitted curve at half-maximal effect)
How it was run: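 Viability of HepG2 cells is scored from ATP content by luminescence; cells are exposed to compound for 1 hr at 37 C and 5% CO2, then dosed with m-MPI dye before the CellTiter-Glo reagent.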

[3] = qHTS assay to test for compound auto fluorescence at 590 nm (red) in HepG2 cells (AID 720674)
How it was run: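 We screened compounds on adherent HepG2 cells, incubating them for an hour at 37 C in 5% CO2 before reading emission at 590 nm under 540 nm excitation; values reflect equivalence to Rose Bengal sodium fluorescence.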

[4] = qHTS assay to test for compound auto fluorescence at 460 nm (blue) in HEK293 cells (AID 720678)
How it was run: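 After cell attachment (4-5 hr, 37C), compounds were pinned onto HEK293 monolayers in 10% dialyzed FBS medium. The blue channel (405/460 nm) was read following overnight culture. Equivalency was calculated against triamterene.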

[5] = qHTS assay to test for compound auto fluorescence at 590 nm (red) in HEK293 cells (AID 720679)
How it was run: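 Plates of HEK293 cells (10% dialyzed FBS) are treated with 23 nL compound or DMSO vehicle after a 4-5 hr attachment period, incubated overnight at 37C, and read for red fluorescence at 540/590nm.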

[6] = qHTS assay to test for compound auto fluorescence at 460 nm (blue) in HEK293 cell free culture (AID 720681)
How it was run: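 Blue fluorescence (Ex 405/Em 460 nm, triamterene-equivalent) was read immediately after pin transfer of compound or DMSO into medium (DMEM, 10% FBS) without cells.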

[7] = qHTS assay to test for compound auto fluorescence at 535 nm (green) in HEK293 cell free culture (AID 720682)
How it was run: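 Green-label autofluorescence (485 nm excitation, 535 nm emission) measured on compound added to cell-free culture medium (DMEM, 10% FBS). Output is expressed relative to fluorescein.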

[8] = qHTS assay to identify small molecule antagonists of the glucocorticoid receptor (GR) signaling pathway - cell viability counter screen (AID 720693); also: nearly all actives have a fitted effect of over 55% in size; also: potency is read from the fitted curve at half-maximal effect
[9] = qHTS assay to identify small molecule antagonists of the androgen receptor (AR) signaling pathway using the MDA cell line - cell viability counter screen (AID 743041; also: nearly all actives have a fitted effect of over 45% in size; also: potency is read from the fitted curve at half-maximal effect)
How it was run: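 Viability read by CellTiter-Fluor fluorescence in the same wells as the antagonist screen, added after 15.5 h of a 16 h, 37C exposure. Human breast carcinoma MDA-kb2 AR-luc cells, compounds co-dosed with agonist R1881.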

[10] = system: thyroid hormone receptor (rat, GH3 cells); test: qHTS assay to identify small molecule agonists of the thyroid receptor (TR) signaling pathway (AID 743066; calls by dose curve)
[11] = qHTS assay to identify small molecule antagonists of the estrogen receptor alpha (ER-alpha) signaling pathway - cell viability counter screen (AID 743074; calls by dose curve;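 also: HEK293 cells carrying ER-alpha-UAS-bla reporter stimulated with 17beta-estradiol; nearly all actives have a fitted effect of over 45% in size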; also: potency is read from the fitted curve at half-maximal effect)
[12] = qHTS assay to identify small molecule antagonists of the estrogen receptor alpha (ER-alpha) signaling pathway using the BG1 cell line - cell viability counter screen (AID 743081);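 also: compound given together with 17beta-estradiol as the ER stimulus; nearly all actives have a fitted effect of over 45% in size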; also: potency is read from the fitted curve at half-maximal effect
Aromatase (Homo sapiens) = Aromatase (Homo sapiens) (UniProt P11511); test: qHTS assay to identify aromatase inhibitors (AID 743083); also: nearly all actives have a fitted effect of over 55% in size; also: potency is read from the fitted curve at half-maximal effect
Chain of Aromatase (Homo sapiens) (P11511 whole entry, looked up): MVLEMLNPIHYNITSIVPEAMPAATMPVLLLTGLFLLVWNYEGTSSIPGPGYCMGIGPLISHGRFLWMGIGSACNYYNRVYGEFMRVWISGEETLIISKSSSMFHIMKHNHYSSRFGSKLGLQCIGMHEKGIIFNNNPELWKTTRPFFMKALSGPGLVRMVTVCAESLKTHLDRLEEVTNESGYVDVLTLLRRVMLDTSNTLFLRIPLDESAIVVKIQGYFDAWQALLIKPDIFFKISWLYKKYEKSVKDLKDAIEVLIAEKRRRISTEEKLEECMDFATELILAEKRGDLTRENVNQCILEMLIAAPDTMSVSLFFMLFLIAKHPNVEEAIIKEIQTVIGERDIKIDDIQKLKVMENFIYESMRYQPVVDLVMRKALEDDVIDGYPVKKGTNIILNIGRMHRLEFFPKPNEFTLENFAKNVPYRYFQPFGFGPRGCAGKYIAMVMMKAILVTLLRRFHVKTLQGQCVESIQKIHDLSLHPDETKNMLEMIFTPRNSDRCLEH

[13] = qHTS assay to identify aromatase inhibitors - cell viability counter screen (AID 743084);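 also: cells stimulated with testosterone during compound exposure; nearly all actives have a fitted effect of over 55% in size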; also: potency is read from the fitted curve at half-maximal effect
[14] = qHTS assay to identify small molecule that activate the aryl hydrocarbon receptor (AhR) signaling pathway - cell viability counter screen (AID 743086); also: nearly all actives have a fitted effect of over 45% in size; also: potency is read from the fitted curve at half-maximal effect
How it was run: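 Cytotoxicity counter screen: CellTiter-Fluor signal (30 min, 37 C) in 4000 HepG2 cells/well carrying the DRE-luciferase reporter, following 24 h compound exposure at 37 C.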

[15] = qHTS assay to identify small molecule phospholipidosis (PLD) inducers (AID 1259344; active = well fitted curve in the direction sought with a large enough effect; an effect the other way counts as inactive or inconclusive)
How it was run: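 Phospholipid accumulation was scored by imaging: fixed, Hoechst-counterstained HepG2 cells stained with LipidTOX Red after 24 h compound exposure at 37 C. Read-outs were pit count and pit intensity per well or per cell, with amiodarone and DMSO controls.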

[16] = molecular target: Nuclear receptor subfamily 1 group I member 2 (Rattus norvegicus) (UniProt Q9R1A7); test: Rat pregnane X receptor (rPXR) activation by small molecules, qHTS assay (AID 1346983); conditions: rPXR luciferase reporter cells, One-Glo luminescence, 24 h; max activation: hits give high values; also: nearly all actives have a fitted effect of over 20% in size
Chain of Nuclear receptor subfamily 1 group I member 2 (Rattus norvegicus) (Q9R1A7 whole entry, looked up): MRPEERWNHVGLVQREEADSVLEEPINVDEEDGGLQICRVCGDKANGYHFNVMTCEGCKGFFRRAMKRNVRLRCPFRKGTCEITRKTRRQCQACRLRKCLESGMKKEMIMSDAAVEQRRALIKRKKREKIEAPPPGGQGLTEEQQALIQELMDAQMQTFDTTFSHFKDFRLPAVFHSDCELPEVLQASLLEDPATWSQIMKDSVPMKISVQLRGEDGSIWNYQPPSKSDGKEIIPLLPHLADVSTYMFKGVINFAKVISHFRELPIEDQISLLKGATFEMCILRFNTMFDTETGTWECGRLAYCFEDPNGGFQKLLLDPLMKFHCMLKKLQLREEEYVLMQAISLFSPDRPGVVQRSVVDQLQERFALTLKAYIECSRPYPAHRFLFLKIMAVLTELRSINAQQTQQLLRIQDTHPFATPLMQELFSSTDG
How it was run: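 Luminescent readout (One-Glo luciferase, 30 min room temperature) followed 24 hr compound treatment at 37 C of rPXR cells plated 2,000 per well and preincubated 5hr; qHTS format with compounds delivered in DMSO.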

[17] = molecular target: Nuclear receptor subfamily 1 group I member 2 (Homo sapiens) (UniProt O75469); test: CYP3A4 induction through human pregnane X receptor (PXR) by small molecules, qHTS assay (AID 1346984); also: nearly all actives have a fitted effect of over 40% in size; also: potency is read from the fitted curve at half-maximal effect
How it was run: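 Cells (DPX-2; HepG2 with PXR element plus CYP3A4-promoter luciferase) settled 5hr, then were treated 24hr at 37C. A 3hr, 3uM-final Luciferin-IPA step preceded luminescence measurement with One-Glo.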

[18] = qHTS assay for small molecules that induce genotoxicity in human embryonic kidney cells expressing luciferase-tagged ATAD5 (AID 651632); also: nearly all actives have a fitted effect of over 15% in size; also: potency is read from the fitted curve at half-maximal effect
How it was run: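 DMSO vehicle served as the control. HEK293T reporter cells, 16 hr at 37C, then 30 min Amplite at room temperature; ATAD5 induction is measured as luciferase activity.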

[19] = qHTS assay for small molecules that induce genotoxicity in human embryonic kidney cells expressing luciferase-tagged ATAD5 - cell viability (AID 651634; calls by dose curve; also: nearly all actives have a fitted effect of over 25% in size; also: potency is read from the fitted curve at half-maximal effect)
How it was run: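 Here HEK293T cells with the ATAD5 luciferase reporter are incubated with test compounds for 15.5 hr, and cytotoxicity is then gauged by measuring protease activity in live cells using fluorescence.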

Structure (SMILES) | Potency [1] | Potency [2] | outcome [3] | Potency [4] | outcome [5] | Potency [6] | Potency [7] | Potency [8] | Potency [9] | Potency [10] | Potency [11] | Potency [12] | Potency (Aromatase (Homo sapiens)) | Potency [13] | Potency [14] | Potency [15] | max activation [16] | Potency [17] | Potency [18] | Potency [19]
Cc1nnc2n1-c1ccc(Cl)cc1C(c1ccccc1Cl)=NC2 | inactive | inactive | inactive | inactive | inactive | inactive | inactive | inactive | inactive | inactive | inactive | inactive | inactive | inactive | inactive | inactive | 3.04% | inactive |  | 
CC[C@H]1[C@@H]2C[C@H]3[C@@H]4N(C)c5ccccc5[C@]45C[C@@H](C2[C@H]5O)N3[C@@H]1O (some centres not stated) | inactive | inactive | inactive | inactive | inactive | inactive | inactive | inactive | inactive | inactive | inactive | inactive | inactive | inactive | inactive | inactive | 0.0648% |  | inactive | inactive
Cc1nnc2n1-c1ccc(Cl)cc1C(c1ccccc1)=NC2 | inactive | inactive | inactive | inactive | inactive | inactive | inactive | inactive | inactive | inactive | inactive | inactive | inactive | inactive | inactive | inactive | -0.769% | inactive | 13.3 µM (active) | inactive
CNC1(c2ccccc2Cl)CCCCC1=O (configuration not stated) | inactive | inactive | inactive | inactive | inactive | inactive | inactive | inactive | inactive | inactive | inactive | inactive | inactive | inactive | inactive | inactive | -2.7% and 3.43% |  | inactive | inactive
COc1ccc2c3c1O[C@H]1C(=O)CC[C@H]4[C@@H](C2)N(C)CC[C@]314 | inactive | inactive | inactive | inactive | inactive | inactive | inactive | inactive | inactive | inactive |  | inactive | inactive | inactive | inactive | inactive | -2.81% | inactive | inactive | inactive
C=CC[C@]1(O)CC[C@H]2[C@@H]3CCC4=CCCC[C@@H]4[C@H]3CC[C@@]21C | inactive | inactive | inactive | inactive | inactive | inactive | inactive | inactive | inactive |  | inactive | inactive |  | inactive | inactive | inactive | 1.23% | inactive | inactive | inactive
Cc1cc(C)cc(C(=O)OC2C[C@H]3CC[C@@H](C2)N3C)c1 (some centres not stated) | inactive | inactive | inactive | inactive | inactive | inactive | inactive | inactive | inactive | inactive | inactive | inactive | inactive | inactive |  | inactive | -1.64% |  | inactive | inactive
Cc1cccc(C(C)c2cnc[nH]2)c1C (configuration not stated) | inactive | inactive | inactive | inactive | inactive | inactive | inactive | inactive | inactive | inactive | inactive | inactive | 29.8 µM (active) | inactive | inactive | inactive | -0.62% | inactive |  | inactive
CNC(=O)Oc1ccccc1C(=O)Nc1ccccc1 | inactive |  | inactive | inactive | inactive | inactive | inactive | inactive | inactive | inactive | inactive | inactive | inactive | inactive | inactive | inactive | -3.26% | 14.1 µM (active) | inactive | inactive
Oc1cccc[c]1[Hg][Cl] | 7.5 µM (active) | 13.3 µM (active) | inactive | inactive | inactive | inactive | inactive | 5.35 µM (active) | 7.5 µM (active) |  | 21.3 µM (active) | 23.7 µM (active) | 3.76 µM (active) | 5.31 µM (active) | 16.8 µM (active) | inactive | -19.4% | inactive | inactive | 4.22 µM (active)
C[C@]12CC[C@H]3[C@@H](CCC4=C(Cl)C(=O)CC[C@@]43C)[C@@H]1CC[C@@H]2O | inactive | inactive | inactive | inactive | inactive | inactive | inactive | inactive | inactive | inactive | inactive | inactive | inactive | inactive | inactive | inactive | -0.226% | inactive | inactive | inactive
CCCC(C)C1(CC)C(=O)NC(=O)NC1=O (configuration not stated) |  | inactive | inactive | inactive | inactive | inactive | inactive | inactive | inactive | inactive | inactive | inactive | inactive | inactive | inactive | inactive | -2.06% | inactive | inactive | inactive
